EBV LMP1 NFkB – Epstein-Barr LMP1 NF-kappaB reporter inhibition; LMP1-induced NF-kappaB luciferase reporter cells, luminescence; inhibition, % at 12.5 µM; actives 0.69% (n = 350,000); in the data active means inhibition above about 41%; inconclusive means no clear call, values can overlap the other calls
Shn3 inh set2 – reduces Shn3 3'UTR luciferase signal in osteoblasts | Clone20 osteoblast Shn3 3'UTR firefly luciferase, 24 h | inhibition, % at 12.5 µM | actives 0.52% (n = 360,000) | AID 588674;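 active means mean inhibition of at least 75% with every replicate also reaching 75%; inconclusive means mean inhibition at least 75% but some replicate below; inactive means mean inhibition below 75%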
aSyn 5UTR inh – 5' untranslated region of α-synuclein, MLPCN primary screen. alpha-synuclein 5'UTR reporter, inhibitor activity. inhibition, % (tested at 7.5 µM). actives 0.82% (n = 300,000); in the data active means inhibition above about 60%; inconclusive means no clear call, values can overlap the other calls;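 further: H4 neuroglioblastoma cells stably carrying SNCA 5'UTR luciferase fusion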
TRPM1 prom inh – inhibitors of MITF-driven TRPM1 promoter in melanoma cells. inhibition, % at 12.5 µM. SK-MEL-5 TRPM1 promoter luciferase, 24 h. actives 0.83% (n = 330,000);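 active means mean inhibition across replicates of 60% or more, whatever share of single replicates reaches that level; inconclusive means some that reach 60%, reason not given; inactive means mean inhibition across replicates below 60%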
PAX8 reporter – lowers PAX8-driven luciferase in RMG-I cells; inhibition, % at 12.6 µM; RMG-I TPO-luciferase reporter, SteadyGlo, 24 h; actives 1.2% (n = 360,000);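 active means mean replicate inhibition at least 60% with every replicate also reaching 60%; inconclusive means only one of the two criteria is met; inactive means mean below 60% and not all replicates reaching 60%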;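 further: luciferase light reporting Pax8 driven TPO promoter activity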
Hits are given with their value; - = inactive; ? = inconclusive; . = no result shown. Rows were chosen to be rich in hits. Some 2.1% of all compounds tested hit in one or more screens of this group.

SMILES	EBV LMP1 NFkB	Shn3 inh set2	aSyn 5UTR inh	TRPM1 prom inh	PAX8 reporter
OC[C@@H]1CN(Cc2ccc(-c3ccccc3)cc2)C[C@H](n2cnc3c(NCc4ccc(F)cc4)ncnc32)O1	.	80.6	.	.	84.3
C[C@H]1CN([C@@H](C)CO)C(=O)CCCn2nncc2CO[C@@H]1CN(C)C(=O)Nc1ccc(-c2cccs2)cc1	.	.	.	.	76
Cc1cccc(C)c1NC(=O)COC(=O)c1cccc2c1C(=O)c1ccccc1C2=O	-	-	68	-	-
Cc1ccc(C)c(NC(=O)/C(C#N)=C/c2cn(CC(=O)NCc3ccco3)c3ccccc23)c1	-	-	?	-	-
COC(=O)C[C@H]1CC[C@@H]2[C@H](COc3ccc(NC(=O)c4ccccc4OC)cc3C(=O)N2C)O1	.	.	.	.	-
COc1cc(C(CCN2CCCCC2)c2c(OC)cc(OC)c3c(-c4ccccc4)cc(=O)oc23)cc(OC)c1OC (stereo not drawn)	-	-	-	84.6	-
COC(=O)COc1ccc(/C=N/NC(=O)CN(c2ccccc2OC)S(=O)(=O)c2ccccc2)cc1	-	-	-	-	69
Cc1ccc(S(=O)(=O)N(C)C[C@H]2Oc3cc(C#Cc4ccccc4)ccc3S(=O)(=O)N([C@@H](C)CO)C[C@@H]2C)cc1	.	.	.	.	-
COc1ccc(CC(=O)n2nc(-c3ccccc3)nc2NCc2ccco2)cc1	-	-	-	-	-
O=C(Nc1cccc(C(F)(F)F)c1)Nc1ccc(N2CCCC2)c(S(=O)(=O)Nc2ccccc2Cl)c1	-	92	93	72	90
Cc1cc(C)n(-c2nc(NCCN(C)C)c3c4c(sc3n2)CCCC4)n1	-	-	116	66	97
COCCn1c(SCC(=O)/C=C2\N(C)c3ccccc3C2(C)C)nnc1-c1ccncc1	-	89	-	-	-
CCOC(=O)[C@@H]1CSCCS(=O)(=O)N1Cc1ccccc1Br	-	-	.	-	-
Cc1cnc(C(=O)OCC(=O)Nc2ccc3c(c2)OCCO3)cn1	-	-	.	-	-
C=CCN=c1scc(-c2ccco2)n1/N=C/c1ccc(O)c(O)c1O	-	91	-	-	-
O=[N+]([O-])c1ccc(N2CCOCC2)cc1NCCCO	-	-	-	-	-
C/[N+]([O-])=C/c1c(OCc2ccc(Cl)cc2Cl)ccc2ccccc12	-	-	-	-	-
CCOC(=O)C(C)Oc1cccc2c(=O)n(CC(=O)Nc3ccc4c(c3)OCCO4)ccc12 (stereo not drawn)	-	-	-	-	-
COC(=O)c1c(-c2cccc3ccccc23)csc1NC(=O)Cc1ccc(OC)c(OC)c1	-	87	-	-	.
CC(CN1CCN(CC(C)C(=O)c2ccccc2)CC1)C(=O)c1ccccc1 (stereo not drawn)	-	-	.	-	-
CCCCCSc1nnc(N)s1	-	-	-	-	-
O=C(C#Cc1cccc([N+](=O)[O-])c1)c1ccccc1	45.8	93.1	-	82.2	.
CC[C@H](C)Cc1cn([C@@H](CCCN=C(NC(=O)OC(C)(C)C)NC(=O)OC(C)(C)C)C(=O)NCCCCCCCCCCC(=O)N2CCN(C(=O)OC(C)(C)C)CC2)nn1	-	-	-	-	.
Nc1c(C(=O)Nc2cccc(C(=O)O)c2)sc2nc3c(cc12)CCCC3	57.2	-	76.6	80.4	84.8
COc1ccc([C@H]2CC(=O)C=C(c3cc(Br)ccc3OC)C2)cc1	-	-	.	-	-
SMILES	EBV LMP1 NFkB	Shn3 inh set2	aSyn 5UTR inh	TRPM1 prom inh	PAX8 reporter
C[C@@H]1CN([C@H](C)CO)C(=O)CCCn2nncc2CO[C@H]1CN(C)C(=O)Nc1ccnc(N2CCOCC2)c1	-	-	.	.	-
O=C1c2ccc3c4c(ccc(c24)C(=O)N1c1cccc(O)c1)CC3	-	-	-	-	-
Oc1cc(-c2ccncc2)cc2cccnc12	-	89	.	.	-
CN(C)c1ccc(/C=C/c2ccc3ccccc3n2)cc1	75.6	88.3	89.1	72.2	.
C[C@@H]1CCCCO[C@H](CN(C)C(=O)Nc2ccc(C(F)(F)F)cc2)[C@@H](C)CN([C@H](C)CO)C(=O)c2cc(NS(=O)(=O)c3ccccc3)ccc2O1	.	.	.	.	-
Cc1cc(C)n(-c2nc(NCCCN(C)C)c3c4c(sc3n2)CCCC4)n1	.	-	-	.	-
Cc1cc[n+](CC(=O)c2ccc(NC(=O)c3ccccc3)cc2)c2ccccc12	-	-	-	-	80
Cc1ccc(-c2ccc(C3[C@@H]4CN(S(=O)(=O)c5ccc(C)cc5)C[C@H]3N4)cc2)cc1 (stereo partly drawn)	.	.	.	.	73
CNC1CCc2cc(OC)c(OC)c(OC)c2-c2ccc(SC)c(=O)cc21 (stereo not drawn)	-	-	.	.	72
CCOC(=O)C1CCCN(C(=O)c2ccc3sccc3c2)CC1 (stereo not drawn)	.	-	.	.	-
COc1ccc(C2Nc3ccccc3C(=O)N2c2ccc(F)cc2)cc1CSc1ccccn1 (stereo not drawn)	-	-	-	-	136
CC(=NNc1nc2ccccc2o1)c1ncccn1	58	-	.	-	74
O=C(NCCCO)c1cc2ccccc2[nH]1	-	-	-	-	-
O=C(/C(=C\c1ccccc1)c1nc2ccccc2[nH]1)c1ccc(Cl)cc1	-	-	-	-	-
CCCN(CCC)S(=O)(=O)c1ccc(NC(=O)c2cc(C(=O)OC)cc([N+](=O)[O-])c2)cc1	-	-	-	-	66.1
COCCN1CCC(CNCc2cn[nH]c2-c2ccc(C)c(C)c2)C1 (stereo not drawn)	-	-	-	-	-
CCCCc1c(Cc2ccccc2)ncn1CCc1ccccc1OC	.	.	.	.	62
C#CCOCCOCCOCCNc1nc(N2CCN(C(=O)CCCCCCCCCCNC(=O)Cn3cc(C[C@@H](C)O)nn3)CC2)nc(N2CCN(C(=O)CCCCCCCCCCNC(=O)[C@@H](CCSC)n3cc(CCO)nn3)CC2)n1	-	-	.	79.2	.
Cc1ccc(C(=O)N/N=C\c2ccc([N+](=O)[O-])s2)cn1	-	-	-	109	-
N#C/C(=C/c1ccc(N2CCCCCC2)o1)c1ccc(F)cc1	-	-	-	-	.
COC(=O)C1CCC(=O)N1C(c1ccc(OC)cc1)c1cc(OC)c(OC)c(OC)c1 (stereo not drawn)	-	-	.	-	75.5
N#Cc1ccc2nc(-c3ccc(CN4CCC(c5nc6ccccc6[nH]5)CC4)cc3)c(-c3ccccc3)nc2c1	.	.	.	.	78
Cc1cc(=O)nc2c3ccccc3n(CC(=O)Nc3ccccc3Br)n12	-	-	-	-	-
O=C(NCC(=O)N1CCCC(C(F)(F)F)C1)c1ccccc1Br (stereo not drawn)	-	-	-	-	-
CC(C)C(=O)OCC(=O)NCc1ccccc1Cl	-	-	-	-	-
SMILES	EBV LMP1 NFkB	Shn3 inh set2	aSyn 5UTR inh	TRPM1 prom inh	PAX8 reporter
CC(C)CCNc1nc(N)c([N+](=O)[O-])c(NCC2CCCO2)n1 (stereo not drawn)	-	-	62	-	-
CN(C)c1ccc(CNc2nc3ccccc3s2)cc1	.	.	80.2	.	.
COc1ccc(S(=O)(=O)N2CCCCN3[C@H](CO)[C@H](c4ccc(C#CCC(C)C)cc4)[C@@H]3C2)cc1	.	.	.	.	-
O=C(O)c1cccc(NC(=O)c2ccccc2)c1	-	-	.	-	-
O=C1OCC2=C1C(c1ccc(F)cc1)c1cc3c(cc1N2)OCCO3 (stereo not drawn)	-	-	.	-	85
O=C(C[C@@H]1C[C@@H]2c3cc(NS(=O)(=O)c4ccc(F)cc4)ccc3O[C@@H]2[C@H](CO)O1)NCc1ccc(Oc2ccccc2)cc1	.	-	.	.	-

Source: PubChem
